This passage reports outcome results from PubChem BioAssay AID588432 (Broad Institute, 2011).

The source made the active and inactive calls.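 Rule for the calls: active = luciferase inhibitors whose fitted dose curve gives a half-maximal potency within ten times the top tested dose; inconclusive = flat curve with 30 to 70% inhibition, or a poor fit; inactive = the rest.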

This assay can be described thus: ADP-Glo luciferase interference without Dyrk1A, dose response, artefact control for Dyrk1A inhibitor project, biochemical, luminescence, cherry-pick, set 04 (AID 588432). The note with it: ADP-Glo luminescence without kinase, luciferase artifact; series mostly up to 12 µM. On the technique in general: In ADP-Glo the light output rises with the ADP produced.
As to `Clc1cc(Cl)cc(CNc2ncncc2-c2ccc3c(c2)OCO3)c1`, the call was inactive.
In the case of `c1cncc(CNc2ncncc2-c2ccc3c(c2)OCO3)c1`, the outcome was inactive.
Regarding `c1cncc(CNc2ccnc(-c3ccc4cn[nH]c4c3)n2)c1`, the result was inactive.
Then `c1cncc(CNc2nccc(-c3ccc4c(c3)OCO4)n2)c1`, with “inactive”; and `Clc1ccc(CNc2nccc(-c3ccc4cn[nH]c4c3)n2)cc1Cl`, with “inactive”; and `c1csc(CNc2ncnc3ccc(-c4ccc5c(c4)OCO5)cc23)c1`, with “inactive”.
With `Cc1ccc(CN(C)c2ncnc3ccc(-c4ccc5c(c4)OCO5)cc23)o1`, the call was inactive.
For `Cn1ccc2cc(-c3ccc4ncnc(NCc5cccc(F)c5)c4c3)ccc21`, the outcome was inactive.
Then `FC(F)(F)c1cccc(Nc2nccc(-c3ccc4c(c3)OCO4)n2)c1`, with “inactive”; and `COc1cc(-c2ccc3ncnc(NCCc4cnc[nH]4)c3c2)cc(OC)c1OC`, with “inactive”.
Then `Clc1ccc(CNc2nccc(-c3ccc4c(c3)OCCO4)n2)cc1Cl`, with “inactive”; and `c1csc(CNc2ncnc3ccc(-c4ccc5c(c4)OCO5)cc23)n1`, with “inactive”.
As for `c1nc(NCC2CCCO2)c2cc(-c3ccc4c(c3)OCO4)ccc2n1` (stereo unspecified), the molecule was called inactive.
For `c1cncc(CNc2ccnc(-c3ccc4[nH]ncc4c3)n2)c1`, the molecule was classed as inactive.
Then `Clc1ccc(CNc2nccc(-c3ccc4c(c3)OCO4)n2)cc1Cl`, with “inactive”; and `Clc1ccc(CNc2ncncc2-c2ccc3c(c2)OCO3)cc1Cl`, with “inactive”.
